Laboratory results: PubChem BioAssay AID2284353 (EPA ToxCast)
Inconclusive results are not listed. Active and inactive are the calls of the source. Rule for the calls: active = hit-call score of the fitted dose curve at least 0.9, where 1 is the maximum; inconclusive = response in the unintended direction; inactive = score below 0.9.

tested on: Japanese medaka Peroxisome Proliferator-activated Receptor gamma (PPARg), gene 100304459; test: ATG_jmPPARg_EcoTox2: Attagene TRANS-FACTORIAL EcoTox-2 HepG2 Assay for Japanese medaka Peroxisome Proliferator-activated Receptor gamma (PPARg)
Method: ATG_EcoTox2 is a cell-based, multiplexed assay created by modifying the existing Attagene TRANS-FACTORIAL system to include a panel of nuclear receptors from some or all the following species: human (Homo sapiens), african clawed frog (Xenopus laevis), rainbow trout (Oncorhynchus mykiss), japanese medaka (Oryzias latipes), and zebrafish (Danio rerio). The ECOTOX2-FACTORIAL format uses HepG2, a human liver cell line, with measurements taken at 24 hours after chemical dosing in a 24-well plate. ATG_jmPPARg_EcoTox2 is one of 29 assay components calculated in the ATG_EcoTox2 assay. It is designed to make measurements of mRNA induction, a form of inducible reporter, as detected with fluorescence intensity signals by Reverse transcription polymerase chain reaction (RT-PCR) and Capillary electrophoresis technology.The assay endpoint ATG_jmPPARg_EcoTox2 was analyzed in the positive analysis fitting direction relative to DMSO as the negative control and baseline of activity. Using a type of inducible reporter, measures of mRNA for gain-of-signal activity can be used to understand the reporter gene at the transcription factor-level as they relate to the gene PPARg. Furthermore, this assay endpoint can be referred to as a primary readout, because this assay has produced multiple assay endpoints where this one serves a reporter gene function. To generalize the intended target to other relatable targets, this assay endpoint is annotated to the nuclear receptor intended target family, where the subfamily is non-steroidal.
Human liver HepG2 cells are transiently transfected with multiple reporter transcription units (MRTUs) in 6-well plates using FuGene 6 reagent (Roche; 3 ml FuGene/1 mg DNA). The MRTU constructs are regulated by a cis-regulating element (promoter). Each RTU expresses a GAL4-UAS that regulates the transcription of a nearby target reporter gene sequence. A major difference between the CIS and TRANS system is that in CIS activities of endogenous TFs are measured, whereas the TRANS assay evaluates changes in activities of exogenous, chimeric NR-Gal4 proteins. […] At the end of 24 hour incubation, total RNA was isolated using TriZol reagent (Invitrogen). The isolated RNA is then reverse-transcribed using oligo(dT) primer and Mo-MLV reverse transcriptase (Invitrogen) with DNAse I (Ambion) treatment for 30 min. The one-tenth of the produced cDNA was amplified by PCR using Taq DNA polymerase (Invitrogen) and two reporter sequence-specific primers. The PCR products were fluorescently labeled by primer extension with 6-arboxyfluorescein (6-FAM) 5'-labeled reporter sequence-specific primer (2 min at 95 C, 20 s at 68 C and 10 min at 72 C) and these products were digested with 5U of HpaI (New England Biolabs) for 2h at 37 C. The fragments were purified using Qiaquick PCR columns (Qiagen), analyzed on an ABI 3130xL genetic analyzer (Applied Biosystems) with peak positions identified by using a set of X-rhodamine (ROX)-labeled MapMarker1000 molecular weight standards (BioVentures). The raw capillary electrophoresis data was processed using Attagraph software (Attagene).

`CCCCOCN(C(=O)CCl)c1c(CC)cccc1CC` was tested. Which AC50 did it give?
Its AC50 is 4.6 µM (active).

How did the AC50 turn out when `O=S(=O)(O)C(F)(F)C(F)(F)C(F)(F)C(F)(F)C(F)(F)C(F)(F)F` was run?
The AC50 was 76.1 µM (active).

For `O=C(O)C(F)(F)C(F)(F)C(F)(F)C(F)(F)C(F)(F)C(F)(F)C(F)(F)F`, which AC50 is on record?
The AC50 was 75 µM (active).

With `O=P(Oc1ccccc1)(Oc1ccccc1)Oc1ccccc1` as the compound, how does the AC50 read?
Its AC50 is 30.6 µM (active).

Which AC50 does the source give for `[Cl][Sn]([c]1ccccc1)([c]1ccccc1)[c]1ccccc1` here?
The AC50 was 0.382 µM (active).
